Reference: the supplement of paper PMC6555819

The sequences below were run on VDR:RXRa (NR concentration 270 nM, RXRa partner concentration 90 nM) (assay: PBM binding z-score (relative to random genomic background probes); higher = stronger binding; sequences stand for … in GC…GCGATTGACAGCGTAGAATGAAGG).
Procedure: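 Protein-binding microarray (Agilent 4x180K custom design, double-stranded 60-nt probes: 5' GC cap, 34-nt variable region, 24-nt constant primer region; full probe sequence given). Purified or IVT nuclear receptor:RXRα heterodimers (3:1 NR:RXRα, mostly 270:90 nM) or homodimers were incubated for 1 h in PBS with 2% milk and no ligand, then detected with Alexa488 antibodies. Fluorescence from o1-orientation probes (~5 replicates averaged) was converted to z-scores against 500 random hg19 background probes. Variable regions are seed direct-repeat (DR0–DR5) sites, all their single-nucleotide variants and half-site ablations.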

Row | Sequence | PBM binding z-score
1 | GATACAGGGTCAGCTAGAGGGCAGAGTATGGAAA | 4.22
2 | AGAATGAGGTTAGCAAAGATCAGGGAAACGCTTG | 0.322
3 | ATATGTAGGTTAGGGTCACTCAGAAAGTAGGGAA | 3.98
4 | TCGAGTAGGCTACGGGGGCATTCAGGGATGAAGA | 2.2
5 | ACTTACGGGTCAACGACGTTATAGCACGCGTATA | 4
6 | CCTCGGAGGACAGAAGGTCAGATCTGTCCGCTTT | 0.977
7 | CCCACTGGGGCAAAGGTTACCATACTCAGTACGA | 1.61
8 | TAGCCTAGGTCATAGGCCAGTATACCACGCGAAC | 1.74
9 | CTATCTAGGTTAAGGGGGTCATTCAGTTTGAAAG | 7.51
10 | ATCGAACGGTCGAGGTGAGTATAGAGAAAGGGAA | -0.335
11 | ATACCAAGGTGATCGTGAGTTCGTTGATACTAAC | 4.08
12 | CCTACTGGGCCATACAGAGGTCATTGATCATATG | 4.09
13 | ATCGAAAGGTCGAAGGTCAGTATACCCACCCGAA | 4.35
14 | ACTTACGGGTCAAGGAGGTTATAGCACGCGTATA | 6.7
15 | ATCTCTAGGTAAAGGTCAGTGAAAGATCGATAGA | 2.89
16 | ATTTGTAGGTTAGGGTCATTCAGAAAGTAGGGAA | 4.81
17 | TCGAGTAGGTTACGGGAGCATTCAGGGATGAAGA | 0.0873
18 | CGTCCAACGTCAAGGTCAGTGAAAGAGACTCGAA | 1.18
19 | CTTACTGGGCCAAAGGTCATTGATTCCAATGCTC | 4.77
20 | CCGAGTAGGTTACGAGGGGGCATTGAGTGCGAAT | 6.16

Row | Sequence | PBM binding z-score
21 | CGTCAAAGTTCAAGGCAACGTAACAGAAAGCAGC | 3.3
22 | CCTGCTAGGACAATGGTCAGCTAAAGCAGCTCGC | -0.832
23 | TTTAGTTGGTCAAAGGTCACACACTCGAAATGCG | 5.36
24 | CGAACTAAGTCACCAGGACAGTGAAGAGGTTGGA | -0.118
25 | TTACCAAGGTGAAAGGTCGGTGATGCACGCCTTG | 1.38
26 | ATCGAATGGTCGAAGGTGAGTATACCCACCCGAA | -0.0843
27 | ATATGTAGGTTAGGGTCTTTCAGAAAGTAGGGAA | 0.666
28 | TATACAGGGTCAAAGGGCAGAGTACGAATGTCGA | 5.43
29 | CGAACTAAGTCAAAGGACAGTGAAAGGCGACGTA | -0.259
30 | GATAAAGGGTCAGCTAGAGGCCAGAGTATGGAAA | 3.73
31 | ATATGTAGGTGAAGGGTCATTCAGGTTGGTTCGC | 5.46
32 | AGTCGGAGGACAAAGGTCAGAGCTACGCCAGTGA | 3.28
33 | AGATGTAGGTTAGGGTCATTCAGAAAGTAGGGAA | 4.32
34 | ATATTTAGGTTAGGGTCATTCAGAAAGTAGGGAA | 4.6
35 | CGAACTAGGTCTCCAGGACAGTGAAGAGGTTGGA | -0.586
36 | TCGAGTAGGTTACGGGGGCACTCAGGGATGAAGA | 3.33
37 | ATATGTAGGTTAGTGTCATTCAGAAAGTAGGGAA | 1.04
38 | CGTCTAAGTTCAAGGTAACGTAACAGAAAGCAGC | 3.43
39 | CGAACTAGGTCACCAGGAGAGTGAAGAGGTTGGA | 1.71
40 | TCTCGGAGGACACGAAAGGTCAGAACTCGACATC | 3.19
